More than one record can exist for a structure, and the calls need not agree. The source made the active and inactive calls. The calls were made as follows: active = hit-call score of the fitted dose curve at least 0.9, where 1 is the maximum; inactive = score below 0.9.

Assay [1] can be described thus: APR_HepG2_P-H2AX_72hr: Apredica 72-hour HepG2 Assay for H2AX Phosphorylation (AID 2282916).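 Also: phospho-histone H2A.x immunostain intensity per cell marking DNA damage.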 The note with it: imaging, actives raise or lower the signal. In outline: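 Following 72 hr treatment with 0.39–200 uM compound, HepG2 cells were formaldehyde-fixed, permeabilized and stained for phospho-H2A.x; signal was measured by high-content imaging and fitted bidirectionally against DMSO controls.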

Assay [2] in a line: APR_HepG2_MitoMembPot_72hr: Apredica 72-hour HepG2 Assay for Mitochondrial Membrane Potential (AID 2282917). The note with it: imaging, actives raise or lower the signal. Summed up:
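Membrane potential read by MitoTracker Red CMXRos (250 nM, 30 min, pre-fixation) fluorescence imaging of HepG2 after 72 hr exposure. Ten concentrations, 0.39–200 uM, duplicate wells, 0.5% DMSO; fitted in both directions against DMSO baseline.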

Assay [3] in a line: APR_HepG2_MitoticArrest_72hr: Apredica 72-hour HepG2 Assay for Mitotic Arrest (AID 2282918). Conditions: high-content imaging, actives raise or lower the signal. Summed up:
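Read-out is phospho-histone H3 immunofluorescence with Hoechst nuclear segmentation, imaged at 20x. Human HepG2 liver cells received ten concentrations (0.39–200 uM, final DMSO 0.5% v/v) for 72 hr before fixation. Gain or loss of signal was fitted relative to DMSO.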

The nature of assay [4]: APR_HepG2_MicrotubuleCSK_72hr: Apredica 72-hour HepG2 Assay for Microtubule CSK Stabilty (AID 2282919). Conditions: HepG2 microtubule cytoskeleton, high-content imaging, actives raise or lower the signal. Summed up:
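Read-out is tubulin fluorescence intensity from high-content imaging of HepG2 cells, with nuclei identified by Hoechst 33342. Treatment lasts 72 h at 0.39–200 uM, and curves are fitted bidirectionally against the DMSO negative control.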

Assay [5] can be described thus: APR_HepG2_P-H2AX_24hr: Apredica 24-hour HepG2 Assay for H2AX Phosphorylation (AID 2282920). The note with it: high-content imaging, actives raise or lower the signal. In outline:
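HepG2, 24 hr, cpd 0.39–200 uM (10 conc, duplicate), DMSO 0.5% v/v final. Fix 3.7% formaldehyde, Triton X-100 permeabilize, anti-phospho-H2A.x 1:200 + Hoechst 2 ug/mL. Imaged, bidirectional fit vs DMSO.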

A short description of assay [6]: APR_HepG2_StressKinase_72hr: Apredica 72-hour HepG2 Assay for Stress Kinase (AID 2282921). Conditions: HepG2 stress kinase (phospho-c-Jun) imaging, actives raise or lower the signal. In outline: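 Fluorescence intensity of Cy3-tagged anti-phospho-c-Jun antibody, quantified per cell from Hoechst-defined nuclei across six images per well, served as the read-out following 72 h exposure (0.39–200 uM, 0.5% v/v DMSO).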

Assay [7] in a line: APR_HepG2_StressKinase_24hr: Apredica 24-hour HepG2 Assay for Stress Kinase (AID 2282922). Conditions: HepG2 stress kinase (phospho-c-Jun) imaging, actives raise or lower the signal. In outline: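 HepG2, 24 hr dosing, 0.39–200 uM in duplicate, 0.5% DMSO; formaldehyde fix (3.7%), 0.5% Triton X-100; anti-phospho-c-Jun + Cy3 secondary, Hoechst counterstain; ArrayScan imaging; bidirectional curve fit vs DMSO baseline.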

A short description of assay [8]: APR_HepG2_p53Act_72hr: Apredica 72-hour HepG2 Assay for p53 Activation (AID 2282923).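 Also: average cellular p53 protein immunofluorescence intensity in HepG2 cells.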 Conditions: high-content imaging, actives raise or lower the signal. Summed up:
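HepG2 monolayers receive test compounds in duplicate at ten concentrations (0.39 through 200 uM) for 72 hr. They are then formaldehyde-fixed, antibody-labelled for p53, Hoechst-stained and imaged, with activity fitted bidirectionally versus DMSO.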

Assay [9] in a line: APR_HepG2_MitoMass_72hr: Apredica 72-hour HepG2 Assay for Mitochondrial Mass (AID 2282924).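 Also: MitoTracker Red CMXRos stain intensity per cell imaged as mitochondrial mass.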 Conditions: high-content imaging, actives raise or lower the signal. In outline: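 HepG2, 72 hr cmpd, 10 conc 0.39–200 uM in dup, DMSO 0.5% v/v. MitoTracker Red CMXRos 250 nM 30 min pre-fix; formaldehyde 3.7% fix 30 min RT. HCS imaging, gain/loss fit vs DMSO.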
Assay [10] can be described thus: APR_HepG2_NuclearSize_72hr: Apredica 72-hour HepG2 Assay for Nuclear Size (AID 2282925). The note with it: high-content imaging, actives raise or lower the signal. Summed up:
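HepG2; cpd 0.39–200 uM, 10 conc, duplicate; 72 h; DMSO 0.5% v/v; fix 3.7% formaldehyde 30 min RT; Triton permeabilization; Hoechst 2 ug/mL; HCS imaging 20x; nuclear diameter; gain/loss fit vs DMSO.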

Assay [11] is described as follows: ATG_CRE_CIS: Attagene CIS-FACTORIAL HepG2 Assay for human cAMP Responsive Element (CRE) binding protein 3 (AID 2282926). The note with it: HepG2 CRE cis-reporter, Attagene multiplexed mRNA; actives raise or lower the signal. Summed up: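 Human liver HepG2, transient MRTU transfection, 24 h compound exposure. Total RNA → oligo(dT) RT → PCR → 6-FAM primer extension → HpaI cut → CE. Activity called both directions vs DMSO.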

Assay [12] has as its target CCAAT/enhancer-binding protein beta (Homo sapiens) (UniProt P17676). Briefly: ATG_C_EBP_CIS: Attagene CIS-FACTORIAL HepG2 Assay for human CCAAT/Enhancer Binding Protein (C/EBP) beta (AID 2282927). The note with it: HepG2 Attagene cis-factorial transcription factor reporter; actives raise or lower the signal. Summed up: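 Endogenous C/EBPb-driven reporter transcripts measured in transfected human HepG2 cells at 24 h via RT-PCR and capillary electrophoresis of labelled fragments. Activity fitted in both directions relative to DMSO baseline.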

Assay [13] in a line: ATG_CMV_CIS: Attagene CIS-FACTORIAL HepG2 Assay for human CMV (Internal Marker) (AID 2282928).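 Also: endpoint acts as a background internal control marker rather than a target.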 Conditions: HepG2 CMV promoter reporter, transcription factor profiling; actives raise or lower the signal. In outline: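 Endogenous transcription factor activity read in HepG2 via transfected cis-promoter reporter units. After 24 h dosing, reporter mRNA measured by RT-PCR/capillary electrophoresis; gain or loss of signal fit relative to DMSO.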

A short description of assay [14]: ATG_DR4_LXR_CIS: Attagene CIS-FACTORIAL HepG2 Assay for human Liver X Receptor (LXR), DR4 submotif (AID 2282929). The note with it: HepG2 Attagene DR4 cis-reporter, mRNA transcription; actives raise or lower the signal. In outline: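 HepG2, transient MRTU transfection, cis-element (DR4) promoter; 24 h compound exposure; total RNA → oligo(dT) RT → PCR → 6-FAM primer extension → HpaI cut → CE. Gain/loss vs DMSO, bidirectional fit.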

In assay [15] the target is Aryl hydrocarbon receptor (Homo sapiens) (UniProt P35869). Briefly: ATG_Ahr_CIS: Attagene CIS-FACTORIAL HepG2 Assay for human Aryl Hydrocarbon Receptor (Ahr) (AID 2282930). Conditions: HepG2 AhR cis-factorial reporter transcription; actives raise or lower the signal. In outline:
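Reporter mRNA levels, quantified by RT-PCR and fluorescent capillary electrophoresis, reflect endogenous AhR transcriptional activity in HepG2 cells carrying transfected cis-promoter reporter constructs. Readout at 24 h post-dose; gain or loss fitted against DMSO baseline.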

A short description of assay [16]: ATG_AP_1_CIS: Attagene CIS-FACTORIAL HepG2 Assay for human Activator Protein 1 (AP-1) (AID 2282931). The note with it: HepG2 Attagene cis-factorial AP-1 reporter mRNA; actives raise or lower the signal. In outline: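 Transient MRTU transfection of HepG2 → 24 h chemical treatment → RNA isolation, RT-PCR, 6-FAM labelling, HpaI digest → capillary electrophoresis. Fit: bidirectional, DMSO negative control.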

Assay [17] is described as follows: ATG_AP_2_CIS: Attagene CIS-FACTORIAL HepG2 Assay for human Activator Protein 2 (AP-2) (AID 2282932). The note with it: HepG2 AP-2 cis-reporter, Attagene transcription factor profiling; actives raise or lower the signal. In outline:
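Step one: transient transfection of HepG2 with reporter transcription units. Step two: 24 h chemical exposure. Step three: RNA extraction, RT-PCR, labelled fragment analysis by capillary electrophoresis; DMSO serves as baseline.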

Assay [18] concerns the target Retinoic acid receptor alpha (Homo sapiens) (UniProt P10276). Nature of the assay: ATG_DR5_RAR_CIS: Attagene CIS-FACTORIAL HepG2 Assay for human Retinoic Acid Receptor Alpha (RARE), DR5 submotif (AID 2282934). Conditions: HepG2 Attagene cis-factorial RARE DR5 reporter, mRNA; actives raise or lower the signal. Summed up: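 Reporter transcripts from a DR5-regulated unit, measured via RT-PCR plus capillary electrophoresis, reflect endogenous RAR activity in transiently transfected human HepG2 liver cells. Exposure lasted 24 h; gain or loss of signal scored against DMSO.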

For assay [19], the target named is Transcription factor E2F1 (Homo sapiens) (UniProt Q01094). Nature of the assay: ATG_E2F_CIS: Attagene CIS-FACTORIAL HepG2 Assay for human E2F Transcription Factor 1 (AID 2282935). The note with it: HepG2 Attagene cis-reporter, E2F reporter RNA transcripts; actives raise or lower the signal. Summed up:
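Total RNA from 24 h-treated, reporter-transfected HepG2 cells undergoes DNase I treatment, oligo(dT) reverse transcription, PCR and 6-FAM primer extension before capillary electrophoresis.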

A short description of assay [20]: ATG_BRE_CIS: Attagene CIS-FACTORIAL HepG2 Assay for human Bone Morphogenetic Protein (BMP) Response Element (BRE) (AID 2282933). The note with it: HepG2 BMP response element reporter, Attagene transcription factor profiling; actives raise or lower the signal. In outline: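 Endogenous transcription factor activity at a BMP response element was monitored in transfected HepG2 cells 24 h after dosing. Fluorescent RT-PCR products were resolved by capillary electrophoresis, and activity was fitted in both directions versus DMSO.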

Sequence of Transcription factor E2F1 (Homo sapiens) (Q01094 whole entry, looked up): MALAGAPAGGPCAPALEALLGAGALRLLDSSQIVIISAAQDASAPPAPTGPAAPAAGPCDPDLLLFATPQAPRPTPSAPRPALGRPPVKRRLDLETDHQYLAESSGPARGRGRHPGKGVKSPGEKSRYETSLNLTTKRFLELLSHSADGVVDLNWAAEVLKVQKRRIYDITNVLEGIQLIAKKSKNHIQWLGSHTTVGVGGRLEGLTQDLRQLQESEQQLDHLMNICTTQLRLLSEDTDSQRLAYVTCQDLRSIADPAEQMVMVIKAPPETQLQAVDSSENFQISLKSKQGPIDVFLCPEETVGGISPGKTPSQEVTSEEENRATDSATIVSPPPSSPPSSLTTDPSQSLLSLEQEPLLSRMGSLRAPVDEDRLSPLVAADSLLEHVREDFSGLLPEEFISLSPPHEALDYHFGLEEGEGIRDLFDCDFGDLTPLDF
Sequence of Aryl hydrocarbon receptor (Homo sapiens) (P35869 whole entry, looked up): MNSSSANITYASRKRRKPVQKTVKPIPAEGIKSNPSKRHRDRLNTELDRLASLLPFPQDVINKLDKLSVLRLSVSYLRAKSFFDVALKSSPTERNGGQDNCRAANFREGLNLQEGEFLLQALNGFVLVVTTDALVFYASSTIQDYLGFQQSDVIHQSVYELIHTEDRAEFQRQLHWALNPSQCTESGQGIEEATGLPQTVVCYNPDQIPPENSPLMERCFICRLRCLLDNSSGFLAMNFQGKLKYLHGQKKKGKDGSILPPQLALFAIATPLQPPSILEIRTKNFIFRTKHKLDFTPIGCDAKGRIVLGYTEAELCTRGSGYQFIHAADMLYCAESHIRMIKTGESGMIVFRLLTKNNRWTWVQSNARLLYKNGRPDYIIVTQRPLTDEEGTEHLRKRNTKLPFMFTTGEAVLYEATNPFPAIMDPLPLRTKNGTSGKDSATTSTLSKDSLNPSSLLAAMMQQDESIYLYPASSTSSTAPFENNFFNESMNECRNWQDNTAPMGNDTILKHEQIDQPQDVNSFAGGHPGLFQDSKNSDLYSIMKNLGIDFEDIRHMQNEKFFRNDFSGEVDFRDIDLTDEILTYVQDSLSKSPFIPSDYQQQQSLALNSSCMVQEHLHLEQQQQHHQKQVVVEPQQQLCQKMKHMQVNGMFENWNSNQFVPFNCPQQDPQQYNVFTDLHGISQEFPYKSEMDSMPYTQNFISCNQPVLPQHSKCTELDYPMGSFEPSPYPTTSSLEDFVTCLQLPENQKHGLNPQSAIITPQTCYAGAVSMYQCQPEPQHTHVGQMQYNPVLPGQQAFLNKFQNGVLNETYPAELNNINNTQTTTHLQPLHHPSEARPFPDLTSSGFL
Sequence of Retinoic acid receptor alpha (Homo sapiens) (P10276 whole entry, looked up): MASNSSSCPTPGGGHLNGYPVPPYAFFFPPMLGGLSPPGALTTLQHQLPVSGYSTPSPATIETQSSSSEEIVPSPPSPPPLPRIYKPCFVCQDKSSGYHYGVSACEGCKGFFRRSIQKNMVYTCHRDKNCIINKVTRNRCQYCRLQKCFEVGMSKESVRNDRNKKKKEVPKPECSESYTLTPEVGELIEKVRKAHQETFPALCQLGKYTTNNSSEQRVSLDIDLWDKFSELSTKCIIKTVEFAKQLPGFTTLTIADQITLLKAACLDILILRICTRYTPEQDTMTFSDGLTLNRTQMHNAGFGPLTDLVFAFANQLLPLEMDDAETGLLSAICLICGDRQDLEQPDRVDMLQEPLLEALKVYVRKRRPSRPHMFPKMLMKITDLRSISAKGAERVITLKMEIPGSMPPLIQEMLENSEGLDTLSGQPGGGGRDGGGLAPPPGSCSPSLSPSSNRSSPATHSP
Sequence of CCAAT/enhancer-binding protein beta (Homo sapiens) (P17676 whole entry, looked up, the tested form may be a part): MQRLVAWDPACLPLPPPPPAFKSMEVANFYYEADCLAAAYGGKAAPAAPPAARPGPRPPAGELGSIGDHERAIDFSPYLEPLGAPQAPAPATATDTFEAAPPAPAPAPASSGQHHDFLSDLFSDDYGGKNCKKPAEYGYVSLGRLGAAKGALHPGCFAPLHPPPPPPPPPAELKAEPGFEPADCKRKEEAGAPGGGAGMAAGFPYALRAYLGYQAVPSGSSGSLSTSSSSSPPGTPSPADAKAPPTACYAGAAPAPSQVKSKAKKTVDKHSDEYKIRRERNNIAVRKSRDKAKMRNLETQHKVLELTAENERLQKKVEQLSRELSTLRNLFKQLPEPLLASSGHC

As to `CO/C=C(/C(=O)OC)c1ccccc1COc1cccc(C(F)(F)F)n1`, the AC50 – broadly, the concentration at which the activity in the assay is half-maximal – was 20.5 µM (active) in [1]; 29.1 µM (active) in [3]; 26.9 µM (active) in assay [8]; 0.638 µM (active) in [9]; 7.46 µM (active) in assay [14]. Further, the compound was called inactive in [2], in assay [4], in assay [5], in [6], in assay [7] and in assay [10]. The outcome in [11], in assay [12], in assay [13], in assay [15], in assay [16] and in assay [17] was inactive. Also, the compound was called inactive in [18] and in [19].

On to `O=C(NC(=O)c1c(F)cccc1F)Nc1cc(Cl)c(OC(F)(F)C(F)F)c(Cl)c1`, for which the result in assay [1], in assay [2], in assay [4], in assay [5], in assay [6] and in assay [7] was inactive. Besides, the compound was called inactive in assay [9], in assay [10], in [11], in [12], in assay [13] and in assay [14]. Moreover, the call in assay [15], in assay [16], in assay [17], in [18] and in assay [19] was inactive. Moreover, the AC50 in assay [3] is 16.9 µM (active); in assay [8], 6.27 µM (active).

As to `COS(=O)(=O)OC`, the call in assay [1], in [2], in assay [3], in assay [4], in assay [5] and in assay [6] was inactive. The outcome in assay [7], in [8], in [9], in assay [10], in assay [11] and in assay [12] was inactive. For the same compound, the call in [13], in assay [14], in assay [15], in [16], in [17] and in assay [20] was inactive. Also, the call in assay [18] and in assay [19] was inactive.

Regarding `Cc1cc(-c2ccc(N)c(C)c2)ccc1N`, the outcome in [1], in assay [2], in assay [3], in [4], in [6] and in assay [7] was inactive. The outcome in [8], in assay [9], in assay [10], in assay [11], in [12] and in assay [13] was inactive. Also, the result in assay [14], in assay [16], in assay [17], in [20], in assay [18] and in [19] was inactive. Also, the AC50 in assay [13] was 60.2 µM (active).

Regarding `C=CC(N)=O`, the result in assay [1], in [2], in assay [3], in assay [4], in assay [6] and in [7] was inactive. The call in assay [8], in [9], in assay [10], in assay [11], in assay [12] and in assay [13] was inactive. The compound was classed as inactive in [15], in [16], in assay [17], in assay [18] and in assay [19]. In addition, in assay [14], the AC50 was 47.6 µM (active).

In the case of `CCCCCCOC(=O)c1ccccc1C(=O)OCCCCCC`, the compound was called inactive in assay [1], in [2], in [3], in assay [6], in assay [7] and in [8]. The call in assay [9], in assay [10], in assay [11], in assay [12], in assay [13] and in assay [14] was inactive. Also, the call in assay [15], in assay [17], in assay [18] and in assay [19] was inactive. For the same compound, the AC50 in assay [4] is 102 µM (active); in assay [16], 45.3 µM (active).

The values above are taken from PubChem BioAssay (EPA / NIEHS).
